Where “and” joins values, the source holds several entries; their conditions need not be identical. Equal entries are not always repeated. This is part of a sample that, as a whole, favours compounds with a hit. Of some 83,000 tested, about 20% had one in any assay.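 Compound tested at a single concentration for 48 hours in 96-well plates; a percent growth value below 10 was scored as active.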 A number with no mark means an inactive call. Calls of active or inactive are those of the source.

The first assay deals with A549/ATCC NSCLC. The assay can be described thus: NCI-60 one-dose screen, 48 h (100 = growth as untreated, 0 = no growth, -100 = all killed). The settings on record: 10 µM. The protocol:
Growth inhibition of the A549/ATCC human Non-Small Cell Lung tumor cell line is measured as a screen for anti-cancer activity. Cells are grown in 96 well plates and exposed to the test compound for 48 hours. Compounds are tested at a single concentration, which is 10^-5 M for most compounds. The reported endpoint is percent growth (GI% or GIPRCNT), where numbers from 0 - 100% represent growth inhibition, and numbers from -100% - 0 represent cell death. For example, a value of 40 represents 60% growth inhibition. A value of 0 means no net growth occurred over the course of the experiment. A value of -40 indicates 40% of cells at the beginning of the experiment died by the end of the experiment. A value of -100 means all cells are dead at the end of the experiment.
NCI-60 Human Tumor Cell Lines Screen was performed using the standard one-dose NCI protocol, which is described in more detail at https://dtp.cancer.gov/discovery_development/nci-60/default.htm.
Compounds with GIPRCNT values below 10 were considered active. Activity score was based on GIPRCNT using the following formula: […]
Score is 0 for GIPRCNT values of 100 or above, 50 for GIPRCNT values of 0, and 100 for GIPRCNT values of -100.
Turning to `CS/C(=C\c1ccc(C(=O)c2ccc(C)cc2)n1C)S(C)=O` (stereo not given), the growth was 85.1%.

Staying with this assay, now noted: 10 µM unless noted.
On to `COc1ccccc1OCC(O)CO` (stereo not given), for which the growth was 96.6%. On the same count and under the same terms, in the case of `CSc1nc(N)c(N)c(N)n1` it was 95.1%. For the compound `CCOC(=O)C(N)Cc1cc(I)c(O)c(I)c1` (stereo not given), the growth is 107% and 101%. For `Nc1ccccc1SC1CC(=O)N(c2ccc(I)cc2)C1=O` (stereo not given), the growth is 87.1%.

Turning to `ON=C(C1CCCCC1)C1CCCCC1`, the growth was 95.9%. For the compound `Cc1cc2ccccc2c2cc3ccccc3cc12`, the growth was 92.7%.

As for `COc1cc(Cl)ccc1C`, the growth was 84.5%.

With `CCN(CC)Cc1cc2[nH]c3c4ccc(Cl)cc4ncc3c2cc1OC`, the growth is 19.6% and 44.1%.

As to `CCOC(C)=N`, the growth was 101%. `CCN(CC)C(=S)SCCO`: the growth was 99.3%. The same measure, in the same setting: in the case of `COc1cc2c(cc1O)C(=O)CCCC2` it was 110%; in that of `CC(=O)Nc1ccc2oc(=O)ccc2c1`, 102%; in that of `Cc1ccc(S(=O)(=O)n2ccnc2)cc1`, 89.1%. Regarding `COc1ccc(/C=N/NC(N)=S)cc1`, the growth is 82.1%. The same measure, in the same setting: in the case of `COC(=O)C(Cc1cn(C(C)=O)c2ccccc12)P(=O)(OC)OC` (stereo not given) it was 106%.

As to `O=C(N=C1C(=O)C2(CCCCC2)C2(N=C(c3ccccc3)OC2=O)C12CCCCC2)c1ccccc1` (stereo not given), the growth is 5.7% (active).

For the compound `NC1=NC(c2ccccc2)N=C(Nc2ccccc2)N1` (stereo not given), the growth was 94.1% and 106%. For the compound `CC1(C)OC(=O)C(=Cc2ccc(C#N)cc2)C(=O)O1`, the growth was 77.4%. On the same count and under the same terms, in the case of `CC(C)(C)OC(=O)CC1(O)CCCCC1` it was 109%. The same measure, in the same setting: in the case of `CCC(=O)Oc1ccc(OCc2ccccc2)cc1` it was 99.7% and 102%; in that of `OCCSc1ccc(Cl)cc1`, 104% and 97%. Turning to `CCc1ccccc1-n1[nH]c(C)c(C=N)c1=O`, the growth was 126%. The same measure, in the same setting: in the case of `Clc1ccc(/C=C/c2ccc3ccccc3n2)cc1` it was 25.9% and 92.3% and 96.6%; in that of `Nc1[nH][nH]c(=O)c1N=Nc1ccccc1`, 103% and 110%; in that of `Cc1cnc(N)s1`, 69%. Same read-out and setting: in the case of `CCNCc1ccccc1` it was 102%; in that of `O=[N+]([O-])c1ccc(N2CCN=N2)cc1`, 82.2%.

With `O=C1c2ccccc2CN1c1ccccc1`, the growth is 91.4%.

For the compound `CC(O)CCNC(c1ccccc1)C(O)c1ccccc1` (stereo not given), the growth is 117%.

`CCOCCC(=O)O`: the growth is 115%. `CCN(CC)C(CC(=O)c1ccccc1)C(=O)c1ccccc1` (stereo not given): the growth is 102%. Consider `CCC(C)(O)CCC(C)(O)CC` (stereo not given), for which the growth is 106%. `CN(C=O)c1ccccc1`: the growth is 105%. Still for that read-out and setting: in the case of `COCCNC(C)=O` it was 104%; in that of `O=[N+]([O-])c1ccc(NC(c2ccccc2)c2ccc3cccnc3c2O)cc1` (stereo not given), 13.8%; in that of `COC(=O)c1nc(N)nc(C(=O)OC)c1C(=O)c1ccc(F)cc1`, 114%.

As for `COc1ccc(CCNC(=S)NN)cc1OC`, the growth is 106%. Consider `CC1=CC(=O)c2cccc(NC3=NCCO3)c21`, for which the growth is 92.3%.

The same assay, now with this note: 100 µM.
`CS/C(=C\c1ccc(C(=O)c2ccc(C)cc2)n1C)S(C)=O` (stereo not given): the growth was 65.7%.

These data come from PubChem BioAssay (NCI).
